# Assay results taken from PubChem BioAssay (EPA / NIEHS).
# Results filed as inconclusive are left out. Active and inactive are the calls of the source. Rule for the calls, unless noted: active = hit-call score of the fitted dose curve at least 0.9, where 1 is the maximum; inconclusive = response in the unintended direction; inactive = score below 0.9.
# Key:
# [1] = Tanguay_ZF_120hpf_TR_legacy: (Legacy) Oregon State University Tanguay Lab 120 Hour Post-fertilization zebrafish Assay for Touch Response (AID 2283667)
# How it was run: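 Tropical 5D wild-type zebrafish embryos statically exposed to 120 hpf at 28°C, sealed and dark-covered, 0.64% DMSO final; touch response scored as present/absent by brightfield microscopy at 120 hpf. Trimethyltin chloride 5 uM positive control; dead embryos not scored.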
# [2] = CCTE_Padilla_ZF_144hpf_TERATOSCORE: (Legacy) CCTE's 144 Hour Post-fertilization zebrafish Assay Teratoscore, Padilla Lab (AID 2283679; active = hit-call score of the fitted dose curve at least 0.9, where 1 is the maximum; inactive = score below 0.9;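 for AC50: zebrafish embryos with chorions exposed by immersion from 6-8 hpf to 5 dpf with daily renewal; teratogenicity score from eye scoring of death hatching and malformations at 144 hpf; higher score means more developmental defects relative to DMSO baseline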)
# How it was run: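 Larvae scored by eye at 144 hpf for death, hatching and malformations after a day in clean Hanks'. Before that, daily-renewed exposure at 80 uM (0.4% DMSO, 26C) from roughly 6-8 hpf through 5 dpf, 4 embryos per chemical.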
# [3] = STM_H9_OrnithineISnorm_perc: Stemina devTOX quickPredict H9 human embryonic stem cell (hESC)-based Assay for Ornithine (ORN) Metabolite Biomarker, Normalized (AID 2283712; active = hit-call score of the fitted dose curve at least 0.9, where 1 is the maximum; inactive = score below 0.9;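 note: ornithine released into spent medium during last day measured by mass spectrometry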)
# How it was run: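 Undifferentiated pluripotent H9 hESCs were exposed to compound for 72h, with media and compound replaced every 24h. Ornithine in final 24-h conditioned media was measured by UPLC-HRMS, normalized to 13C-labeled spike-in standard and to median 0.1% DMSO control.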
# [4] = STM_H9_CystineISnorm_perc: Stemina devTOX quickPredict H9 human embryonic stem cell (hESC)-based Assay for Cystine (CYSS) Metabolite Biomarker, Normalized (AID 2283713; active = hit-call score of the fitted dose curve at least 0.9, where 1 is the maximum; inactive = score below 0.9)
# How it was run: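 Undifferentiated H9 hESCs were exposed to compound for 72h, with medium and compound replaced every 24h. Final-24h conditioned medium was deproteinized and analyzed by UPLC-HRMS. Cystine EIC area was normalized to spiked C13 standard and 0.1% DMSO median.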
# [5] = Tanguay_ZF_120hpf_ActivityScore_legacy: (Legacy) Oregon State University Tanguay Lab 120 Hour Post-fertilization zebrafish Assay Score for Activity (AID 2283742);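 for AC50: dechorionated Tropical 5D wild-type zebrafish embryos held singly per well; static exposure from 6 hpf until 120 hpf at 28 °C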
# How it was run: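 Dechorionated Tropical 5D embryos, one per well from 6 hpf, statically exposed to 120 hpf at 28 °C in 0.64% DMSO. Mortality and malformations scored binary by brightfield microscopy; activity score combines 18 endpoints, fitted positively versus DMSO.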
# [6] = ArunA_CellTiter_hNC: Viability Assessment in the ArunA Biomedical's Oris Neural Crest (hNC) Cell Migration Assay (AID 2283752)
# How it was run: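 Human H9-derived neural crest stem cells were plated at 60,000 per well on Matrigel in growth medium with LIF and bFGF, incubated 16 h at 37C, then exposed to chemical for 72 h. Viability was read with CellTiter Aqueous One as loss of signal versus DMSO.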
# [7] = ArunA_CellTiter_hNP: Viability Assessment in the ArunA Biomedical's Oris Neural Crest (hNC) Cell Migration Assay (AID 2283753)
# How it was run: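 H9-derived hNP1 neuroprogenitors, 60,000/well on Matrigel, cultured 16 h, then 72 h chemical exposure in test medium. Cell titer via CellTiter Aqueous One; positive-direction fit vs DMSO.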
# [8] = ArunA_Migration_hNP: ArunA Biomedical's Oris Neuroprogenitor (hNP) Cell Migration Assay (AID 2283754)
# How it was run: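 Human H9-derived hNP1 neuroprogenitors on Matrigel with LIF/bFGF, plated around seeding stoppers for 16 h at 37C; stoppers removed at start of 72 h chemical exposure. Calcein-AM staining, fluorescence 494/517 nm in detection zone; loss-of-signal vs DMSO; cytochalasin D control.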
# [9] = ArunA_NOG_NucleusCount: ArunA Biomedical's Neurite Outgrowth (NOG) Assay for Nucleus Count (AID 2283756)
# How it was run: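 Human H9-derived differentiated neurons were exposed for 48 h right after seeding. Hoechst-stained nuclei gated by size and intensity were counted by automated high-content imaging as viable neurons. Loss of signal vs DMSO.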
# [10] = system: Thyroperoxidase (TPO), gene 54314; experiment: CCTE_Simmons_AUR_rTPO: CCTE's Amplex UltraRed Assay for Thyroperoxidase (TPO) Inhibition, Simmons Lab (AID 2283662);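 for AC50: potency for loss of signal meaning inhibition of peroxidase activity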
# How it was run: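 Rat thyroid microsomes (5 ug protein) with 25 uM Amplex UltraRed and 300 uM H2O2 in 200 mM phosphate buffer, 30 min at 37C in dark; fluorescence 544/590 nm. Eight concentrations, 5 nM–87.5 uM final, 0.5% DMSO, triplicate biological replicates.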
# [11] = CCTE_Simmons_CellTiterGLO_HEK293T: Viability Assessment in CCTE's Assays for Thyroperoxidase (TPO) Inhibition, Simmons Lab (AID 2283665);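 for AC50: cells exposed to compound for 24 h before readout; actives reduce ATP signal below DMSO vehicle meaning cytotoxicity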
# How it was run: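 HEK293T cells in DMEM with 1% FBS were dosed with 8 concentrations (5 nM–87.5 uM final, 0.5% DMSO) for 24 hr at 37C; ATP content was read by CellTiter-Glo luminescence, loss-of-signal versus DMSO, three biological replicates.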
# [12] = STM_H9_OrnCyssISnorm_ratio: Stemina devTOX quickPredict H9 human embryonic stem cell (hESC)-based Assay for Ornithine (ORN):Cystine (CYSS) Ratio (AID 2283714)
# How it was run: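 Undifferentiated H9 hESCs exposed 72 h, media and compound replaced every 24 h; final 24-h conditioned media deproteinized and analysed by UPLC-HRMS against C13 spike-ins. Value is the internal-standard-normalized ORN/CYSS ratio versus 0.1% DMSO.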
# [13] = molecular target: Luciferin 4-monooxygenase (Photinus pyralis) (UniProt P08659); experiment: CCTE_Simmons_QuantiLum_inhib_2: CCTE's Firefly Luciferase Inhibition Assay, Simmons Lab (AID 2283767);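 for AC50: potency for inhibitors that lower luciferase luminescence relative to DMSO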
# How it was run: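 Recombinant firefly luciferase (5 ng/well, 200 mM potassium phosphate with 1 mg/ml BSA) was exposed to 8 concentrations from 5 nM to 87.5 uM (final, 0.5% DMSO) for 30 min at 37C in the dark. Loss of luminescence versus DMSO was read after injecting D-luciferin/ATP-analogue reagent.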
# [14] = ArunA_Migration_hNC: ArunA Biomedical's Oris Neural Crest (hNC) Cell Migration Assay (AID 2283755)
# How it was run: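 Human H9-derived neural crest stem cells, 60,000/well on Matrigel, 16 h at 37C, then 72 h chemical exposure after seeding-stopper removal. Migration into detection zone read as calcein-AM fluorescence (ex494/em517), relative to DMSO.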
# [15] = ArunA_NOG_NeuritesPerNeuron: ArunA Biomedical's Neurite Outgrowth (NOG) Assay for Neurites Per Neuron (AID 2283758)
# How it was run: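 Differentiated human H9-derived neurons exposed to chemicals for 48 h from seeding, then stained with Hoechst and βIII-tubulin/DyLight 488. Automated imaging counted neurites (processes >10 um) per valid neuron; loss of signal versus DMSO scored.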
# [16] = ArunA_NOG_BranchPointsPerNeurite: ArunA Biomedical's Neurite Outgrowth (NOG) Assay for Branch Points Per Neurite (AID 2283759)
# How it was run: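 Automated image analysis traced neurites (processes >10 um) from valid cell bodies after Hoechst and βIII-tubulin staining. hNN cells from H9 embryonic stem cells, 48 h exposure. Fitted bidirectionally against DMSO.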
# [17] = system: Thyroperoxidase (TPO), gene 445522; experiment: CCTE_Simmons_GUA_TPO: CCTE's Guaiacol Assay for Thyroperoxidase (TPO) Inhibition, Simmons Lab (AID 2283750)
# How it was run: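 Porcine thyroid microsomes (25 ug) in 200mM potassium phosphate, preincubated 30 s at 37C with compound (8 concentrations, 5 nM–87.5 uM) and 35mM guaiacol; 1mM H2O2 starts reaction. Absorbance change at 450nm over first 80 s; loss of signal versus DMSO, three replicates.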
# [18] = ArunA_NOG_NeuriteLength: ArunA Biomedical's Neurite Outgrowth (NOG) Assay for Neurite Length (AID 2283757)
# How it was run: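 Differentiated human H9-derived neurons were exposed for 48 h from seeding, then stained with Hoechst and βIII-tubulin. Automated high-content imaging gave total neurite length per valid neuron, counting processes >10 um. Loss of signal was scored versus DMSO.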
# Chain of Luciferin 4-monooxygenase (Photinus pyralis) (P08659 whole entry, looked up): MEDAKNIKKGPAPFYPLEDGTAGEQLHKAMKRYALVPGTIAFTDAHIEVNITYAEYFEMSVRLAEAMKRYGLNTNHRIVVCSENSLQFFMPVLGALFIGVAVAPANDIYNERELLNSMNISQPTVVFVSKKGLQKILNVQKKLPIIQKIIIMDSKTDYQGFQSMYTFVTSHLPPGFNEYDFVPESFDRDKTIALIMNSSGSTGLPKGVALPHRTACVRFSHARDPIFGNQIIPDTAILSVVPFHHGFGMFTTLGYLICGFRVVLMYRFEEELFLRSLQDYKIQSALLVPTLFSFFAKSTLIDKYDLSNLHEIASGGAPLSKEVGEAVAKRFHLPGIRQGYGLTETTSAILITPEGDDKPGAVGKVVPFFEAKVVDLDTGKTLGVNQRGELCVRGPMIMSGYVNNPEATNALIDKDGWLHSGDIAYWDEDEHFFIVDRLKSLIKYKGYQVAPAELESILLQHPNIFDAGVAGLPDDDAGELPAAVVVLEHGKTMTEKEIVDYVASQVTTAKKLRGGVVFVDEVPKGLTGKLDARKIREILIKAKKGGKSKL
smiles,measurement,setting,value
O=P(Oc1ccccc1)(Oc1ccccc1)Oc1ccccc1,outcome,[1],inactive
same,AC50,[2],6.17 µM (active)
same,outcome,[3],inactive
same,outcome,[4],inactive
same,outcome,[5],inactive
same,outcome,[6],inactive
same,outcome,[7],inactive
same,outcome,[8],inactive
same,outcome,[9],inactive
CCC(C)(C)c1ccc(O)cc1,AC50,[10],4.91 µM (active)
same,AC50,[11],28.1 µM (active)
same,AC50,[1],48.3 µM (active)
same,AC50,[2],14.2 µM (active)
same,AC50,[3],78.2 µM (active)
same,outcome,[4],inactive
same,AC50,[12],40.1 µM (active)
same,AC50,[5],21.3 µM (active)
same,outcome,[13],inactive
Nc1ccc2ccccc2c1,AC50,[10],0.34 µM (active)
same,outcome,[11],inactive
same,AC50,[2],42.1 µM (active)
same,outcome,[3],inactive
same,outcome,[4],inactive
same,outcome,[12],inactive
same,AC50,[5],36.8 µM (active)
same,AC50,[13],53.8 µM (active)
Cc1ccc(N)cc1N,AC50,[10],9.92 µM (active)
same,outcome,[11],inactive
same,outcome,[1],inactive
same,AC50,[3],89.7 µM (active)
same,outcome,[4],inactive
same,AC50,[12],65.8 µM (active)
same,AC50,[5],0.00921 µM (active)
same,outcome,[6],inactive
same,outcome,[8],inactive
same,AC50,[14],55.6 µM (active)
same,outcome,[9],inactive
same,outcome,[15],inactive
same,outcome,[16],inactive
same,AC50,[13],21.6 µM (active)
O=S1(=O)OCC2C(CO1)C1(Cl)C(Cl)=C(Cl)C2(Cl)C1(Cl)Cl (configuration not stated),AC50,[10],2.41 µM (active)
same,AC50,[11],28.5 µM (active)
same,AC50,[13],31.9 µM (active)
Nc1cc2c3c(c1)C(c1ccccc1)=N[C@@H](NC(=O)c1cccnc1)C(=O)N3CC2,AC50,[10],23.1 µM (active)
same,outcome,[11],inactive
same,outcome,[1],inactive
same,outcome,[5],inactive
same,outcome,[17],inactive
same,outcome,[13],inactive
CCCCN(CC)C(=O)SCCC,AC50,[10],6.35 µM (active)
same,AC50,[11],73.1 µM (active)
same,outcome,[13],inactive
O=C(O)C(Cl)Cl,outcome,[1],inactive
same,outcome,[2],inactive
same,outcome,[3],inactive
same,outcome,[4],inactive
same,outcome,[12],inactive
same,outcome,[5],inactive
O=S(=O)(c1ccc(O)cc1)c1ccc(O)cc1,AC50,[10],32 µM (active)
same,outcome,[13],inactive
CCC1(c2ccccc2)C(=O)N=C(O)NC1=O (configuration not stated),outcome,[10],inactive
same,outcome,[11],inactive
same,outcome,[1],inactive
same,AC50,[3],0.0967 µM (active)
same,outcome,[4],inactive
same,outcome,[12],inactive
same,outcome,[5],inactive
same,outcome,[13],inactive
O=c1ssc(Cl)c1Cl,AC50,[10],24.5 µM (active)
same,AC50,[11],53.8 µM (active)
same,AC50,[13],18 µM (active)
Cc1cccc(N)c1,AC50,[10],0.268 µM (active)
same,outcome,[11],inactive
same,outcome,[2],inactive
same,outcome,[5],inactive
same,AC50,[17],8.25 µM (active)
same,outcome,[13],inactive
CCN(CC)c1ccccc1,outcome,[1],inactive
same,outcome,[5],inactive
OCC1CO1 (configuration not stated),outcome,[1],inactive
same,outcome,[5],inactive
COCCOCCO,outcome,[1],inactive
same,outcome,[3],inactive
same,outcome,[4],inactive
same,outcome,[12],inactive
same,outcome,[5],inactive
O=[N+]([O-])c1ccc(Cl)c(Cl)c1,outcome,[1],inactive
same,outcome,[5],inactive
Cc1ccc([N+](=O)[O-])cc1C,outcome,[5],inactive
O=[N+]([O-])c1ccccc1,outcome,[1],inactive
same,outcome,[3],inactive
same,outcome,[4],inactive
same,outcome,[5],inactive
CCOS(=O)(=O)OCC,outcome,[1],inactive
same,outcome,[5],inactive
c1cc2c3c(cccc3c1)CC2,outcome,[1],inactive
same,outcome,[5],inactive
O=C(O)C1C(C(=O)O)C2(Cl)C(Cl)=C(Cl)C1(Cl)C2(Cl)Cl (configuration not stated),outcome,[1],inactive
same,outcome,[3],inactive
same,outcome,[4],inactive
same,outcome,[5],inactive
same,outcome,[6],inactive
same,outcome,[8],inactive
same,outcome,[14],inactive
same,outcome,[18],inactive
same,outcome,[15],inactive
same,outcome,[16],inactive
O=P1(N(CCCl)CCCl)NCCCO1 (configuration not stated),outcome,[5],inactive
c1nc[nH]n1,outcome,[1],inactive
same,outcome,[5],inactive
CCOc1ccc(C(C)(C)COCc2cccc(Oc3ccccc3)c2)cc1,outcome,[5],inactive
CC(Cc1ccc(OCC(=O)O)cc1)NCC(O)c1csc(C(F)(F)F)n1 (configuration not stated),outcome,[1],inactive
same,outcome,[5],inactive
CCCCC(CC)COP(=O)(Oc1ccccc1)Oc1ccccc1 (configuration not stated),outcome,[3],inactive
same,outcome,[4],inactive
same,outcome,[12],inactive
same,outcome,[6],inactive
same,outcome,[7],inactive
same,outcome,[8],inactive
same,outcome,[14],inactive
same,outcome,[9],inactive
ClC(Cl)(Cl)c1ccccc1,outcome,[5],inactive
CCOC(=O)c1ccccc1C(=O)OCC,outcome,[1],inactive
same,outcome,[3],inactive
same,outcome,[4],inactive
same,outcome,[5],inactive
CCCCN(CCCC)N=O,outcome,[1],inactive
same,outcome,[5],inactive
CC(Cl)(Cl)C(=O)O,outcome,[1],inactive
same,outcome,[5],inactive
ClC(Cl)c1ccccc1,outcome,[1],inactive
same,AC50,[2],14.7 µM (active)
same,outcome,[5],inactive
CCNc1nc(Cl)nc(NC(C)(C)C)n1,outcome,[1],inactive
same,outcome,[2],inactive
same,outcome,[5],inactive
Cc1ccc(O)cc1C,outcome,[1],inactive
same,outcome,[5],inactive
CCCN(CCC)c1c([N+](=O)[O-])cc(C(C)C)cc1[N+](=O)[O-],outcome,[1],inactive
same,AC50,[2],16.2 µM (active)
same,outcome,[5],inactive
CCCCc1ccccc1,outcome,[1],inactive
same,outcome,[5],inactive
CN(C)C(=O)Cl,outcome,[1],inactive
same,outcome,[5],inactive
CSC(C)(C)C=NO,outcome,[1],inactive
same,outcome,[5],inactive
